These results are taken from PubChem BioAssay (Tox21).

Unmarked numbers belong to inactive results. The source made the active and inactive calls. The call rests on the fitted dose curve; in most records, active means well fitted curve in the direction sought with a large enough effect in the repeat runs; inconclusive means weak or mixed curves; inactive means flat fitted curve, though single readings scatter.
On the % scale 0 is the no-effect control and ±100 the full control effect.

A short description of one experiment: qHTS assay to test for compound auto fluorescence at 590 nm (red) in HEK293 cell free culture (AID 720683). As to conditions: cell-free medium autofluorescence, Ex540/Em590 red; series mostly up to 91.3 µM; fluorescence, % of fluorescent control: at the top concentration. The method in brief:
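Cell-free wells of DMEM with 10% FBS received compound, and intrinsic fluorescence was read at excitation/emission 540/590 nm. Values expressed as equivalence to Rose Bengal sodium.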
For the molecule `CC(CCl)OC(C)CCl` (stereo unspecified), the “fluorescence, % of fluorescent control” value is 0.132%.

Consider `CCCCCCC/C=C/C=O`, for which the “fluorescence, % of fluorescent control” value is 0.349%.

On to `Oc1ccc(Oc2ccccc2)cc1`, for which the “fluorescence, % of fluorescent control” value was 0.0137%.

As for `FC(F)(Cl)C(F)(Cl)Cl`, the “fluorescence, % of fluorescent control” value is 0.0087%.

Regarding `CCC(C)C1N=C(C)C(C)S1` (stereo unspecified), the “fluorescence, % of fluorescent control” value was -0.315%.

`O=C(Nc1ccccc1)c1cc([N+](=O)[O-])ccc1Cl`: the “fluorescence, % of fluorescent control” value is 0.0072%.

As to `O=C(Cl)c1ccc(F)c(Cl)c1`, the “fluorescence, % of fluorescent control” value was -0.389%.

Turning to `CC(=O)CC/C=C(\C)CC/C=C(\C)CC/C=C(\C)CCC=C(C)C`, the “fluorescence, % of fluorescent control” value was -0.326% [at 46 µM].

Take `CCOc1ccc2c(c1)C(C)CC(C)(C)N2` (stereo unspecified): the “fluorescence, % of fluorescent control” value is -0.274%.

As to `CCCC1CCOC(C)S1` (stereo unspecified), the “fluorescence, % of fluorescent control” value is -0.0339%.

For the molecule `N#Cc1ccc(CC(=O)c2cccc(C(F)(F)F)c2)cc1`, the “fluorescence, % of fluorescent control” value was 0.0271%.

As to `O=C(OCCCCCOC(=O)c1ccccc1)c1ccccc1`, the “fluorescence, % of fluorescent control” value was 0.279%.

For `Cc1c(Nc2ncccc2C(=O)O)cccc1C(F)(F)F`, the fluorescence, % of fluorescent control was -0.29% [at 18.6 µM].

Regarding `O=C(O)c1ccc2c(c1)nc(C(=O)NC1CCN(C3CC3)CC1)n2Cc1cc(-c2ccc(Cl)s2)on1`, the fluorescence, % of fluorescent control was 0.116% [at 18.6 µM].

As for `C[C@@H](O)[C@H]1C(=O)N2C(C(=O)O)=C(S[C@@H]3CN[C@H](CNS(N)(=O)=O)C3)[C@H](C)[C@H]12`, the “fluorescence, % of fluorescent control” value is -0.0741% [at 46 µM].

On to `CCCCCCOC(=O)c1ccccc1`, for which the “fluorescence, % of fluorescent control” value was 0.0294%.

For the molecule `CCCCOC(=O)CC#N`, the “fluorescence, % of fluorescent control” value was -0.0183% [at 95.7 µM].

Regarding `Nc1ccccc1Nc1ccccc1`, the “fluorescence, % of fluorescent control” value is 0.064%.

In the case of `Cc1cc(SC2=C(O)C[C@@](CCc3ccc(N)cc3)(C(C)C)OC2=O)c(C(C)(C)C)cc1CO`, the “fluorescence, % of fluorescent control” value was -0.054%.

`O=C(N[C@@H](Cc1ccccc1)[C@@H](O)C(=O)N1C[C@@H](O)[C@@H](O)C1)c1cc2cc(Cl)ccc2[nH]1`: the “fluorescence, % of fluorescent control” value was -0.0459%.

Regarding `COC=O`, the fluorescence, % of fluorescent control was -0.0562% [at 9.17 µM].

Regarding `CCN(CCCCOC(=O)c1ccc(OC)c(OC)c1)C(C)Cc1ccc(OC)cc1` (stereo unspecified), the fluorescence, % of fluorescent control is -0.0979% [at 18.6 µM].

For `COc1cc(CNC(=O)CCCC/C=C/C(C)C)ccc1O`, the result was inactive.

Take `CC/C=C/CCO`: the “fluorescence, % of fluorescent control” value was -0.0792% [at 95.7 µM].

In the case of `C=CC(C)(O)CC/C=C(/C)CCC=C(C)C` (stereo unspecified), the “fluorescence, % of fluorescent control” value was -0.229%.

Regarding `Clc1ccccc1-c1nc(-c2ccncc2)no1`, the “fluorescence, % of fluorescent control” value was -0.452% [at 46 µM].

Turning to `C(/C=C/C=C/Nc1ccccc1)=Nc1ccccc1`, the “fluorescence, % of fluorescent control” value is -0.0209%.

`O=C(O)c1ccccc1-n1cc(C(=O)O)c(=O)c2cc(Nc3c(F)cc(F)cc3Cl)c(Cl)cc21`: the “fluorescence, % of fluorescent control” value is -0.0047%.

Turning to `O=Cc1ccc([N+](=O)[O-])cc1`, the “fluorescence, % of fluorescent control” value is -0.0302%.

Regarding `CC(C)(Cc1c[nH]c2ccccc12)NCC(O)COc1ccccc1C#N` (stereo unspecified), the “fluorescence, % of fluorescent control” value is -0.606% [at 46 µM].

On to `CCc1c(C)[nH]c2c1C(=O)C(CN1CCOCC1)CC2` (stereo unspecified), for which the fluorescence, % of fluorescent control was 0.113% [at 18.6 µM].

With `CCOc1ccc(NC(C)=O)cc1N`, the “fluorescence, % of fluorescent control” value is 0.0837% [at 95.7 µM].

Consider `COc1ccc(C(=O)c2ccc(C)cc2)c(O)c1`, for which the molecule was called inactive.

As for `C=C(C)C(=O)OCCCCCCCCCCOC(=O)C(=C)C`, the “fluorescence, % of fluorescent control” value is -0.388%.

In the case of `CCCCCCCCCCCCCCCCC(=O)O`, the “fluorescence, % of fluorescent control” value is 0.0445% [at 46 µM].

For `CC(=O)c1cccnc1`, the “fluorescence, % of fluorescent control” value is -0.327%.

`CCC[Si](OC)(OC)OC`: the “fluorescence, % of fluorescent control” value is 0.0029%.

Another experiment is described as follows: qHTS assay to test for compound auto fluorescence at 590 nm (red) in HepG2 cell free culture (AID 720684). Particulars: cell-free medium autofluorescence, red 540/590 nm; series mostly up to 91.3 µM; fluorescence, % of Rose Bengal: at the top concentration. The method, boiled down:
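Compounds are added to culture medium (MEM, 10% FBS) lacking cells, then fluorescence is read at excitation 540 nm, emission 590 nm, with Rose Bengal sodium as the equivalency standard.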
For `Oc1ccc(Oc2ccccc2)cc1`, the “fluorescence, % of Rose Bengal” value is 0.0267%.

Turning to `O=C(Cl)c1ccc(F)c(Cl)c1`, the “fluorescence, % of Rose Bengal” value was -0.17%.

Turning to `O=C(O)c1ccc2c(c1)nc(C(=O)NC1CCN(C3CC3)CC1)n2Cc1cc(-c2ccc(Cl)s2)on1`, the fluorescence, % of Rose Bengal was -0.135% [at 18.6 µM].

Consider `O=C(N[C@@H](Cc1ccccc1)[C@@H](O)C(=O)N1C[C@@H](O)[C@@H](O)C1)c1cc2cc(Cl)ccc2[nH]1`, for which the “fluorescence, % of Rose Bengal” value is 0.285%.

Consider `COC=O`, for which the fluorescence, % of Rose Bengal was -0.0589% [at 9.17 µM].

As to `CCc1c(C)[nH]c2c1C(=O)C(CN1CCOCC1)CC2` (stereo unspecified), the fluorescence, % of Rose Bengal is -0.199% [at 18.6 µM].

Consider `C=C(C)C(=O)OCCCCCCCCCCOC(=O)C(=C)C`, for which the “fluorescence, % of Rose Bengal” value is -0.115%.

Another experiment is described as follows: qHTS assay to test for compound auto fluorescence at 460 nm (blue) in HepG2 cell free culture (AID 720685). As to conditions: Cell-free culture medium, blue autofluorescence 405/460 nm; series mostly up to 91.3 µM; fluorescence, % of fluorescent control: at the top concentration. The method in brief: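 Compound (23 nL) or DMSO pinned into cell-free MEM with 10% FBS; blue fluorescence read at 405/460 nm excitation/emission, expressed as auto-fluorescence equivalency to triamterene.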
(In general: Quantitative high-throughput screening tests each substance at several concentrations.)
`CC(CCl)OC(C)CCl` (stereo unspecified): the “fluorescence, % of fluorescent control” value was 0.199%.

Take `CCCCCCC/C=C/C=O`: the “fluorescence, % of fluorescent control” value is -0.0083%.

Take `Oc1ccc(Oc2ccccc2)cc1`: the “fluorescence, % of fluorescent control” value is -0.0115%.

In the case of `FC(F)(Cl)C(F)(Cl)Cl`, the “fluorescence, % of fluorescent control” value is -0.0598%.

As to `CCC(C)C1N=C(C)C(C)S1` (stereo unspecified), the “fluorescence, % of fluorescent control” value was 0.112%.

For the molecule `O=C(Nc1ccccc1)c1cc([N+](=O)[O-])ccc1Cl`, the “fluorescence, % of fluorescent control” value is -0.0377%.

For the molecule `O=C(Cl)c1ccc(F)c(Cl)c1`, the “fluorescence, % of fluorescent control” value was -0.273%.

For `CC(=O)CC/C=C(\C)CC/C=C(\C)CC/C=C(\C)CCC=C(C)C`, the “fluorescence, % of fluorescent control” value was -0.0175% [at 46 µM].

For the molecule `CCOc1ccc2c(c1)C(C)CC(C)(C)N2` (stereo unspecified), the “fluorescence, % of fluorescent control” value is 0.62%.

As to `CCCC1CCOC(C)S1` (stereo unspecified), the “fluorescence, % of fluorescent control” value is -0.0089%.

In the case of `N#Cc1ccc(CC(=O)c2cccc(C(F)(F)F)c2)cc1`, the “fluorescence, % of fluorescent control” value was 0.036%.

On to `O=C(OCCCCCOC(=O)c1ccccc1)c1ccccc1`, for which the “fluorescence, % of fluorescent control” value is -0.0124%.

Take `Cc1c(Nc2ncccc2C(=O)O)cccc1C(F)(F)F`: the fluorescence, % of fluorescent control is 0.0612% [at 18.6 µM].

As for `O=C(O)c1ccc2c(c1)nc(C(=O)NC1CCN(C3CC3)CC1)n2Cc1cc(-c2ccc(Cl)s2)on1`, the fluorescence, % of fluorescent control was -0.029% [at 18.6 µM].

On to `C[C@@H](O)[C@H]1C(=O)N2C(C(=O)O)=C(S[C@@H]3CN[C@H](CNS(N)(=O)=O)C3)[C@H](C)[C@H]12`, for which the “fluorescence, % of fluorescent control” value is 1.76% [at 46 µM].

`CCCCCCOC(=O)c1ccccc1`: the “fluorescence, % of fluorescent control” value is 0.47%.

As for `CCCCOC(=O)CC#N`, the “fluorescence, % of fluorescent control” value is -0.0215% [at 95.7 µM].

For `Nc1ccccc1Nc1ccccc1`, the “fluorescence, % of fluorescent control” value is 0.172%.

For `Cc1cc(SC2=C(O)C[C@@](CCc3ccc(N)cc3)(C(C)C)OC2=O)c(C(C)(C)C)cc1CO`, the “fluorescence, % of fluorescent control” value was 0.182%.

Take `O=C(N[C@@H](Cc1ccccc1)[C@@H](O)C(=O)N1C[C@@H](O)[C@@H](O)C1)c1cc2cc(Cl)ccc2[nH]1`: the “fluorescence, % of fluorescent control” value was 0.0429%.

On to `COC=O`, for which the fluorescence, % of fluorescent control was -0.142% [at 9.17 µM].

In the case of `CCN(CCCCOC(=O)c1ccc(OC)c(OC)c1)C(C)Cc1ccc(OC)cc1` (stereo unspecified), the fluorescence, % of fluorescent control is 0.0055% [at 18.6 µM].

Consider `COc1cc(CNC(=O)CCCC/C=C/C(C)C)ccc1O`, for which the molecule was called inactive.

On to `CC/C=C/CCO`, for which the “fluorescence, % of fluorescent control” value is 0.0388% [at 95.7 µM].

On to `C=CC(C)(O)CC/C=C(/C)CCC=C(C)C` (stereo unspecified), for which the “fluorescence, % of fluorescent control” value is -0.0284%.

For the molecule `Clc1ccccc1-c1nc(-c2ccncc2)no1`, the “fluorescence, % of fluorescent control” value is -0.131% [at 46 µM].

Regarding `C(/C=C/C=C/Nc1ccccc1)=Nc1ccccc1`, the “fluorescence, % of fluorescent control” value was -0.0109%.

Regarding `O=C(O)c1ccccc1-n1cc(C(=O)O)c(=O)c2cc(Nc3c(F)cc(F)cc3Cl)c(Cl)cc21`, the “fluorescence, % of fluorescent control” value is 0.846%.

With `O=Cc1ccc([N+](=O)[O-])cc1`, the “fluorescence, % of fluorescent control” value is 0.209%.

On to `CC(C)(Cc1c[nH]c2ccccc12)NCC(O)COc1ccccc1C#N` (stereo unspecified), for which the “fluorescence, % of fluorescent control” value is 0.0638% [at 46 µM].

Turning to `CCc1c(C)[nH]c2c1C(=O)C(CN1CCOCC1)CC2` (stereo unspecified), the fluorescence, % of fluorescent control is -0.0691% [at 18.6 µM].

`CCOc1ccc(NC(C)=O)cc1N`: the “fluorescence, % of fluorescent control” value is 0.008% [at 95.7 µM].

Consider `COc1ccc(C(=O)c2ccc(C)cc2)c(O)c1`, for which the result was inactive.

Take `C=C(C)C(=O)OCCCCCCCCCCOC(=O)C(=C)C`: the “fluorescence, % of fluorescent control” value is -0.0045%.

For `CCCCCCCCCCCCCCCCC(=O)O`, the “fluorescence, % of fluorescent control” value is 0.0716% [at 46 µM].

In the case of `CC(=O)c1cccnc1`, the “fluorescence, % of fluorescent control” value was -0.09%.

For the molecule `CCC[Si](OC)(OC)OC`, the “fluorescence, % of fluorescent control” value is -0.0429%.
